# The entries come from a sample that favours hits as a whole.
# CHX counter = counter-screen for Shiga toxin inhibitors: cycloheximide protein synthesis inhibition; 300,000 compounds, 12% hits; cell reporter, cycloheximide protein synthesis inhibition counterscreen; max response, %; AID 2314; in the data active means max response mostly above about 13%, no sharp cut-off; inactive means mostly below about 14%; further: read at 38.3 µM for the half of the compounds with a filed dose; 0% is about no effect
# LASV entry inh = blocks Lassa virus binding to or entry into cells; Lassa virus pseudotype entry inhibition, cell reporter; Potency, µM (titrated, usually from 37.9 µM), for inactives: at the highest dose activity change, negative = inhibition, most hits filed as inhibitors; 300,000 compounds, 1.2% hits; calls by dose curve; tested in HEK293 cells; further: potency means the concentration at half of the fitted maximal effect; on the % scale 0 is the no-effect control and ±100 the full control effect; nearly all actives have a fitted effect of over 50% in size
# MARV entry inh = inhibitors of Marburg virus binding or cell entry. Marburg virus pseudotyped entry inhibition, cell reporter. 300,000 compounds, 1.8% hits. Potency, µM (highest dose often 37.8 µM), for inactives: at the top dose activity change, negative = inhibition, usual class: inhibitors; calls by dose curve; tested in HEK293 cells; further: potency means the concentration at half of the fitted maximal effect; on the % scale 0 is the no-effect control and ±100 the full control effect
# Shiga inhibitor = blocks Shiga toxin action in Vero cells; 290,000 compounds, 9.2% hits; AID 2315; inhibition, % at 38.7 µM; Vero cells, Shiga toxin protein synthesis inhibition reporter; in the data active means inhibition mostly above about 28%, no sharp cut-off; inactive means mostly below about 43%; further: 0% is about no effect
# AMA1 RON2 block = AMA1-RON2 (P. falciparum) interaction inhibition; 360,000 compounds, 0.2% hits; Potency, µM (doses to about 58.2 µM), for inactives: top-dose activity change, negative = inhibition, most hits filed as inhibitors; AlphaScreen AMA1-biotinylated RON2 peptide binding; AID 720542; active means well fitted inhibition curve with a large enough effect; inconclusive means small, poorly fitted or top-dose-only effect; inactive means no such curve, though single readings can be large or run the other way;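 further: potency means the concentration at half of the fitted maximal effect; 0% = vehicle wells and -100% = peptide control; nearly all actives have a fitted effect of over 45% in size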
#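 AMA1 (3D7) with his tag at 25 nM final met compounds first, then biotinylated RON2 peptide at 25 nM; detection used donor plus acceptor beads, 10 µg/mL apiece, read by AlphaScreen after 30 min at room temperature.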
# An asterisk follows results filed as active; u = inconclusive; x = not tested or not shown; + = active, no number; [ ] = another dose, or the depositor's remark.
SMILES,CHX counter,LASV entry inh,MARV entry inh,Shiga inhibitor,AMA1 RON2 block
c1ccc(-c2cc(-c3nc(-c4cccnc4)no3)c3ccccc3n2)cc1,0,x,-3%,-6,x
COc1ccc(NCC(=O)N/N=C/c2c(C)nn(Cc3ccccc3)c2Cl)cc1,16,7.9µM*,u,9,-5%
CC(=O)c1cccc(CN2CCCC(C(=O)c3ccc4c(c3)OCO4)C2)c1 (stereo not given),12,7%[46.1 µM],u,-14,-10%
CCc1[nH]nc(C(=O)N2CCCC(CCC(=O)N3CCN(c4ccccn4)CC3)C2)c1C (stereo not given),13*,u,-4%[14.2 µM],34,7%
COc1ccc(-n2c(C)cc(/C=C3\C(=O)NN(c4ccccc4)C3=O)c2C)cc1,39*,8%,17%,50*,-20%
c1ccc(-c2ccc(OCCN3CCCC3)cc2)cc1,32*,x,x,52*,x
O=C(c1cc(-c2ccc(Cl)c(Cl)c2)on1)N1CCN(c2ccccc2)CC1,3,-6%,21%,34,-12%
CC1=C/C(=N\OC(=O)/C=C/c2ccccc2)C(C)=CC1=O,-4,26%,12%,-7,3%
COc1ccc2oc(C(=O)OCC(=O)NCCc3ccccc3)c(C)c2c1,x,-9%,7%,x,5%
NC(=O)c1ccccc1OCC(=O)Nc1ccc(Cl)c(Cl)c1,39*,x,x,71*,-2%
CC(=O)Nc1ccc(C)cc1-c1nc2ccccc2n(CC(=O)Nc2cc(Cl)ccc2C)c1=O,x,-3%[46.1 µM],22%[46.1 µM],x,x
COCc1cc(C)nc(SCc2nc3ccccc3c(=O)[nH]2)c1C#N,7,-1%[46.1 µM],u,-11,0%
COc1ccccc1NC(=O)NNC(=O)COc1ccc2ccccc2c1,24*,x,x,-38,126%
CCOC(=O)c1csc(NC(=O)C(C)(C)C)n1,0,x,x,35,11%
Cc1ccc(Cl)cc1N1CCN(C(=O)Cn2c(-c3cccs3)cc3cc(F)ccc32)CC1,x,1%[46.1 µM],x,x,x
Cc1cc(C)cc(N2C(=O)NC(=O)/C(=C\c3cccn3-c3ccc(Cl)cc3)C2=O)c1,11,u,u,14,-15%
Cc1cccc(/C=C/C(=O)c2ccc(N3CCOCC3)cc2)c1,14*,3%,16%,45*,x
O=C(NCC(=O)N1CCOCC1)c1ccc(Cl)cc1,18*,x,x,35,-4%
NS(=O)(=O)c1ccc(NCc2cnc3ccccc3n2)cc1,x,x,x,x,18%
O=c1oc2ccccc2cc1-c1nnc(NCc2ccco2)s1,32*,u,u,70*,-29%
COc1ccc(CNc2cc(-c3ccc(OC)cc3)nc3nncn23)cc1,x,-26%[46.1 µM],7%[46.1 µM],x,x
Cc1ccc(C(=O)NCCCNC(=O)c2ccco2)cc1C,10,x,-13%[46.1 µM],-2,-2%
COc1cc(NC(=NS(=O)(=O)c2ccccc2)c2ccccc2)ncn1,x,4%[46.1 µM],u,x,-8%
O=c1cc(CSc2nc3cc(Cl)ccc3o2)nc2sccn12,-1,10%,2%,-12,-2%
O=C(Nc1ccccc1O)c1ccc(Cl)cc1,42*,17%,u,95*,-7%
SMILES,CHX counter,LASV entry inh,MARV entry inh,Shiga inhibitor,AMA1 RON2 block
CC(C)n1c(SCC(=O)NC2CC2)nnc1C1CC1,1,5%[46.1 µM],7%[46.1 µM],-5,-8%
CC(=O)c1sc2nsc(SCCN3CCCC3)c2c1N,20*,-23%,u,31,-6%
Cc1ccccc1OCCC(=O)N(Cc1ccccc1)c1c(N)n(Cc2ccccc2)c(=O)[nH]c1=O,-3,11µM*,4%,2,11%
O=C(Cc1noc2ccccc12)Nc1ccc2ccccc2c1,32*,4%,u,69*,13%
O=C1C(=O)N(CCN2CCOCC2)C(c2ccccn2)/C1=C(/O)c1ccccc1 (stereo not given),30*,3%,23%,109*,19%
CC(C)(C)NC(=O)NC(=O)COc1ccccc1C#N,66*,-16%,u,+,-4%
O=C(O)/C=C/c1ccc2ccccc2n1,1,-3%,u,5,-7%
COc1ccc(CCN(C(=S)Nc2ccccc2)C2CC(=O)N(c3ccccc3)C2=O)cc1 (stereo not given),-8,-23%,7%[46.1 µM],-34,16%
COc1cccc(/C=N/n2c(-c3ccco3)nc3ccccc3c2=O)c1,54*,-17%,5%,145*,1%
O=C(NCc1ccccc1)c1ccc(Br)cc1Br,23*,-3%,17%,+,1%
Cc1ccc(C)n1-c1cccc(NC(=O)c2ccccc2)c1,19*,-4%,8%,38*,-12%
CCc1ccc(Nc2n[n+](-c3ccccc3)c(-c3ccc(C(=O)O)cc3)s2)cc1,-1,x,x,17,-7%
CCCS(=O)(=O)NC(=O)C1(C)CCCN(C(=O)c2c(OC)cccc2OC)C1 (stereo not given),x,x,x,x,13%
COc1cc(C2Oc3ccccc3C=C2[N+](=O)[O-])cc(OC)c1OC (stereo not given),-9,x,x,-13,u
O=C(C1CCCCC1)N1C[C@@H](O)[C@H](n2cc(-c3ccc(F)cc3)nn2)C[C@@H]1c1ccccc1,x,x,x,x,-2%
CCCCOc1ccc(C(=O)Nc2cc(-c3cn4cccnc4n3)ccc2OC)cc1,x,-1%[46.1 µM],x,x,x
COC(=O)CCc1sc(NC2CCCCC2)nc1-c1ccc(OC)cc1,25*,-5%,u,36,u
CC1C/C(=C\c2cccnc2)C(=O)/C(=C/c2cccnc2)C1 (stereo not given),-6,2.9µM*,2.1µM*,-13,-3%
CSc1ccc(/C=N/NC(=O)c2ccccc2Cl)cc1,32*,8.9µM*,u,91*,-18%
O=C(CN1Cc2ccccc2C1=O)Nc1ccc2c(c1)OCCO2,83*,13%[46.1 µM],u,85*,5%
COCCN(C(=O)Cc1cccs1)C(C(=O)NC1CCCC1)c1cc(OC)c(OC)c(OC)c1 (stereo not given),49*,-24%,2%[46.1 µM],111*,5%
O=[N+]([O-])c1cccc(-c2nnc(-c3ccccc3F)o2)c1,30*,x,x,22*,-5%
CC(=O)Nc1ccc(N/C=C/C(=O)c2ccco2)cc1,59*,-9%,5%,76*,-6%
C/C(=N\NC(=O)CN1CCCCC1)c1ccccc1O,23*,-15%[46.1 µM],u,39*,96%
Cc1cc(/C=C2\NC(=S)N(C)C2=O)ccc1N1CCCC1,33*,18%[46.1 µM],3%[46.1 µM],95*,u
SMILES,CHX counter,LASV entry inh,MARV entry inh,Shiga inhibitor,AMA1 RON2 block
COc1ccc(C(=O)COC(=O)C(Cc2c[nH]c3ccccc23)NC(=O)c2ccc(C(C)(C)C)cc2)cc1 (stereo not given),x,1.3µM*,x,x,x
Cc1ccccc1C(=O)Nc1ccc(S(=O)(=O)N2CCCC2)cc1,8,2%,u,4,30%
O=C(NCc1ccc(F)cc1Cl)c1cc(=O)[nH]c2ccc(S(=O)(=O)N3CCCCC3)cc12,x,1%[46.1 µM],x,x,x
COc1ccc(C(=O)/C=C/c2ccc(F)cc2)c(OC(=O)c2ccc([N+](=O)[O-])cc2)c1,23*,2%,2%,21,-15%
CCOc1cccc(-c2c(C(=O)N/N=C(\C)c3cccnc3)nnn2-c2nonc2N)c1,-8,1%[46.1 µM],-2%[46.1 µM],-17,15%
COc1cc(C(=O)ON=C2C=C(C)C(=O)C(C)=C2)cc(OC)c1OC,8,0%,-25%,-26,-2%
CN1CCN(Cc2nc3ccccc3c(=O)n2Cc2nc(-c3ccc([N+](=O)[O-])cc3)cs2)CC1,-9,u,u,-36,u
COCCNC(=S)N1CCN(c2nc(-c3ccccc3)cs2)CC1,-4,x,x,-3,-20%
Cc1cccc(C(=O)NNc2ncnc3c2cnn3C)c1,30*,12%,-2%[46.1 µM],36,49%

# High-throughput results as filed in PubChem BioAssay.
